From PubChem BioAssay AID493065 (National Center for Advancing Translational Sciences (NCATS), 2011)
The list shows a part of the results. Results filed as inconclusive are left out. Unmarked numbers belong to inactive results. The call rests on the fitted dose curve; in most records, active means well fitted activation curve with a large enough effect; inconclusive means small, poorly fitted or top-dose-only effect; inactive means flat fitted curve, though single readings scatter.

Assay: Parental Cell Counter Screen Assay for Epigenetic Modulators: Hit Validation
Settings: mouse c127i parental cells, 30 h, active compounds read high, concentration not given here
Text: NIH Molecular Libraries Screening Centers Network [MLSCN] NIH Chemical Genomics Center [NCGC] MLSCN Grant: 1 X01 MH079860-01 Assay Provider: Elisabeth D. Martinez, University of Texas SW Medical Center NCGC Assay Overview: This assay is a counter screen for the Locus Derepression (LDR) assay (PubChem AID 1865). The LDR assay detects the derepression of a GFP reporter that is stably integrated in a region of the genome of murine c127i mammary cells that is presumably silenced. Compounds that cause derepression of the locus to express GFP are identified by enumerating GFP positive cells using a laser-scanning microplate cytometer. […] Compounds active in the parental c127i cells are likely fluorescent.
NCGC Assay Protocol Summary: Three hundred cells in 5 uL per well were dispensed into black, clear-bottom 1536-well plates. Twenty-three nL compound was transferred to the assay plate and cells were incubated 30 hours at 37 C. Medium was removed, cells were washed two times with PBS, and fluorescent cells were enumerated as objects between the sizes of 20 to 120 um width and depth using a laser-scanning microplate imager (Acumen Explorer Ex3, TTP Labtech). For further details, see Johnson, RL, Huang, W, Jadhav, A, Austin, CP, Inglese, J, Martinez, ED (2008). A quantitative high-throughput screen identifies potential epigenetic modulators of gene expression. Anal Biochem 375: 237-48.

## O=C1NC(=O)N(CCc2ccc(F)cc2)C(=O)/C1=C/C=C/c1ccccc1
  fluorescent cell count: 3%
